In PubChem BioAssay:
For some assays here: Entries with a potency or affinity are not part of this list. Calls of active or inactive are those of the source.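 How the source made its calls, unless noted: active means primary screen inhibitor hit that blocks the TRPC4 channel at some tested dose, yielding a dose curve; inactive means the rest.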

Columns and labels:
[1] = tested on: TRPC4 beta (transient receptor potential cation channel C4), mouse; test: activators of mouse TRPC4 channel, confirmation, cell-based, Fluo4 calcium, HEK293 TRPC4beta/mu-opioid, duplicates, 10 µM (AID 2426;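 active means fluorescence ratio normalized to control raised more than 50% in primary screen plus both repeat runs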); conditions: Fluo4 calcium fluorescence, at 10 µM; stronger effect = higher value
[2] = tested on: transient receptor potential cation channel C4 beta (TRPC4), mouse; test: activators of mouse TRPC4 channel, confirmation, cell-based, second round, Fluo4, HEK293 TRPC4beta/mu-opioid, 1 µM (AID 2461;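 active means primary screen active and over 50% activation in each of two duplicate runs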); conditions: Fluo4 calcium fluorescence, at 1 µM; stronger effect = higher value
[3] = tested on: TRPC4 (transient receptor potential cation channel C4 beta), mouse; test: positive allosteric modulators of mouse TRPC4, confirmation, cell-based, second round, Fluo-4, HEK293 TRPC4beta/mu-opioid, 1 µM (AID 2554;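 active means primary screen hit whose fluorescence ratio, in both repeats, exceeds the weak agonist control mean by 3 SD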); conditions: DAMGO EC20, Fluo-4 calcium flux, at 1 µM; stronger effect = higher value
[4] = tested on: TRPC4 beta (transient receptor potential cation channel C4), mouse; test: positive allosteric modulators of mouse TRPC4, confirmation, cell-based, Fluo-4, HEK293 TRPC4beta/mu-opioid (AID 2555;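 active means primary screen hit whose calcium fluorescence ratio, in both repeats, exceeds the weak agonist control mean by 3 SD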); conditions: DAMGO EC20, Fluo-4 calcium flux, at 10 µM; stronger effect = higher value
[5] = biological target: Short transient receptor potential channel 4 (Mus musculus) (UniProt Q9QUQ5); test: inhibitors of mouse TRPC4 channel, confirmation, cell-based, Fluo4, HEK293 TRPC4beta/mu-opioid (AID 2636;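 active means calcium signal cut by more than 3 SD below the full-agonist control yet still positive, in both repeats and the earlier primary screen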); conditions: DAMGO, Fluo4 calcium flux, at 10 µM; stronger effect = higher value
Short transient receptor potential channel 4 (Mus musculus), sequence (Q9QUQ5 whole entry, looked up): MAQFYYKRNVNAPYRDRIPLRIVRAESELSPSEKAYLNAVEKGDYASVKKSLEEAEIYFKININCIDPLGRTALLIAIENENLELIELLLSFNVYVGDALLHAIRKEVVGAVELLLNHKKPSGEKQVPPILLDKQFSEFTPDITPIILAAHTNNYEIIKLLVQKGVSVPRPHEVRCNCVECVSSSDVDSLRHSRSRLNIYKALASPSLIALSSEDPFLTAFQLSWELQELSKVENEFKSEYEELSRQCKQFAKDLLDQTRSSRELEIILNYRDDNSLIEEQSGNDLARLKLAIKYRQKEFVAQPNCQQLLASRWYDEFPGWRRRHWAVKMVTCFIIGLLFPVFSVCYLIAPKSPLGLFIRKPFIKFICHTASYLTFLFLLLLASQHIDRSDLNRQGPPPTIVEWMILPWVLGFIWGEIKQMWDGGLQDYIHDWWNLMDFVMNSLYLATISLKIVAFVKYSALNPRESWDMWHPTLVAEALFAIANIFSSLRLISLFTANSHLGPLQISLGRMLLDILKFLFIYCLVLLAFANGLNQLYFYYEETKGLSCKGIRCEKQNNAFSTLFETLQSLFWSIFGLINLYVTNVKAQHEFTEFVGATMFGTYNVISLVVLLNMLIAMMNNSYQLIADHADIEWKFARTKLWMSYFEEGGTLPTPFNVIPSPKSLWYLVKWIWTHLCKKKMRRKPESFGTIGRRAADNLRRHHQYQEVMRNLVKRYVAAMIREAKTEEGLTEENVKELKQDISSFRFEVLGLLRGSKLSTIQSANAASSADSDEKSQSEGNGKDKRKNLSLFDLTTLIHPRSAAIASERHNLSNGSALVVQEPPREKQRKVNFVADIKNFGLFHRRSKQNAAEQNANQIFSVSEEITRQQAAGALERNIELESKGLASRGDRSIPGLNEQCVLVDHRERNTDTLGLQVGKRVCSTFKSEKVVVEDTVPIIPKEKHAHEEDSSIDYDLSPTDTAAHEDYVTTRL

[6] = biological target: Short transient receptor potential channel 4 (Mus musculus) (UniProt Q9QUQ5); test: inhibitors of mouse TRPC4 channel, confirmation, cell-based, second round, Fluo4, HEK293 TRPC4beta/mu-opioid, 1 µM (AID 2637;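 active means calcium signal ratio cut to more than 3 SD under the fully stimulated control mean yet still positive, in both repeats and the primary screen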); conditions: Fluo4 calcium flux, DAMGO, at 1 µM; stronger effect = higher value
[7] = biological target: Short transient receptor potential channel 4 (Mus musculus) (UniProt Q9QUQ5); test: mouse TRPC4 channel activators, dose response, cell-based, HEK293 TRPC4/mu-opioid, Fluo-4 calcium (AID 434937;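 active means primary screen activator hit with a dose response curve and TRPC4 channel activation at any tested dose; inactive means no activation, no dose response, or not a primary hit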)
[8] = biological target: Short transient receptor potential channel 4 (Mus musculus) (UniProt Q9QUQ5); test: TRPC4 positive allosteric modulators, dose response, cell-based, HEK293 TRPC4/mu-opioid, Fluo-4 calcium, EC20 DAMGO (AID 434941;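 active means earlier screen potentiator hit that boosts the TRPC4 ion channel at some dose, with a dose response; inactive means no potentiation, no dose response, or not a prior hit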;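 further: calcium entry triggered by an EC20 dose of DAMGO at the co-expressed mu-opioid receptor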)
[9] = biological target: Short transient receptor potential channel 4 (Mus musculus) (UniProt Q9QUQ5); test: mouse TRPC4 channel inhibitors, dose response, cell-based, HEK293 TRPC4/mu-opioid, Fluo-4 calcium (AID 434942)
[10] = biological target: Short transient receptor potential channel 6 (Mus musculus) (UniProt Q61143); test: inhibition of mouse TRPC6 channel, confirmation, selectivity assay for TRPC4 inhibitor project, cell-based, HEK293, membrane potential dye, duplicate (AID 434948;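 active means active in primary screen and both duplicates, each dropping signal beyond three positive-control SD with fluorescence still positive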); conditions: HEK293 TRPC6, membrane potential dye fluorescence, at 10 µM, stimulated with maximal-effect acetylcholine; stronger effect = higher value
Short transient receptor potential channel 6 (Mus musculus), sequence (Q61143 whole entry, looked up): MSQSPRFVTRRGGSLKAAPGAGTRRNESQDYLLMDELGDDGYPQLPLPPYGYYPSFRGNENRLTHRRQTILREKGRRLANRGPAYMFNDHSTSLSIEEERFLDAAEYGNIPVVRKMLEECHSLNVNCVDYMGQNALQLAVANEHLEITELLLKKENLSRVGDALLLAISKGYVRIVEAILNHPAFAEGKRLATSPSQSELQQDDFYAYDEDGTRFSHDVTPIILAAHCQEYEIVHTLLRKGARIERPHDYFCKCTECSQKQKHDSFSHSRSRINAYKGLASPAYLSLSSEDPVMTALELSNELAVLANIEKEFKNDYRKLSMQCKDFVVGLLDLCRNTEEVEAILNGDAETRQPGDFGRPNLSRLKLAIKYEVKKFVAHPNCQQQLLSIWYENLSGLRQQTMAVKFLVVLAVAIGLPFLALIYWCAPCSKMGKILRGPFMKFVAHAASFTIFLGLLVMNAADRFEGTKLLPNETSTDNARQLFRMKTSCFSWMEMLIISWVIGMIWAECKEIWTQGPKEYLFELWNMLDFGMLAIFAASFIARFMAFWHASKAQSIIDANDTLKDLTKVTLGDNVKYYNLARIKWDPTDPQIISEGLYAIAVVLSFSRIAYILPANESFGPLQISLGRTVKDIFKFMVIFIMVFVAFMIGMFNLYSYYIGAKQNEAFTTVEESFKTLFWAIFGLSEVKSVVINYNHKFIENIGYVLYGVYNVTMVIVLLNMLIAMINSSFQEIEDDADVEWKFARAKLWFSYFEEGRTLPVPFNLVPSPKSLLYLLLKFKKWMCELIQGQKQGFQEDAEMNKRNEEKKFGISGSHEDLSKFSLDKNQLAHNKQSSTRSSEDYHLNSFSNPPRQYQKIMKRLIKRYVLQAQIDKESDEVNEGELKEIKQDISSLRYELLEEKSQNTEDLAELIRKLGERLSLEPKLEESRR

[11] = biological target: Short transient receptor potential channel 6 (Mus musculus) (UniProt Q61143); test: activation of mouse TRPC6 channel, confirmation, selectivity assay for TRPC4 activator project, cell-based, HEK293, membrane potential dye, duplicate (AID 434950;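 active means membrane potential signal rise above negative control mean plus 3 SD in both duplicates, also active in the earlier TRPC4 screen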); conditions: HEK293 TRPC6, membrane potential fluorescence, at 10 µM; stronger effect = higher value
[12] = biological target: Short transient receptor potential channel 6 (Mus musculus) (UniProt Q61143); test: TRPC6 potentiation by TRPC4 potentiator hits, confirmation, selectivity assay for TRPC4 potentiator project, HEK293 cells, membrane potential dye, duplicate (AID 434952;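 active means compound raising the membrane signal above positive-control mean plus 3 SD in both repeats, and a primary screen hit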); conditions: HEK293 TRPC6, membrane potential dye fluorescence, at 10 µM, maximal acetylcholine added after compound; stronger effect = higher value
[13] = biological target: Short transient receptor potential channel 4 (Mus musculus) (UniProt Q9QUQ5); test: calcium flux activators in TRPC4/5HT1a cells, counter-screen for TRPC4 activator project, cell-based, second counter screen, HEK293 TRPC4/5HT1a, Fluo-4 (AID 434977;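 active means calcium signal rise above buffer-control mean plus 5 SD in both duplicates, and also a hit in the primary screen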); conditions: Fluo-4 calcium flux, at 10 µM; stronger effect = higher value
[14] = calcium flux inhibitors in TRPC4/5HT1a cells, confirmation, counter-screen for TRPC4 inhibitor project, cell-based, second counter screen, HEK293 TRPC4/5HT1a, Fluo-4 (AID 434978;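 active means primary screen active whose calcium signal fell more than 3 SD beyond the full-serotonin control mean in both duplicate plates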;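 further: serotonin given first at submaximal then at maximal dose after compound preincubation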); conditions: Fluo-4 calcium flux, at 10 µM, serotonin added to trigger calcium flux; stronger effect = higher value
[15] = tested on: TRPC4 (mouse), co-expressed with 5HT1a in HEK293; test: calcium flux potentiators in TRPC4/5HT1a cells, confirmation, counter-screen for TRPC4 potentiator project, cell-based, second counter screen, HEK293 TRPC4/5HT1a, Fluo-4 (AID 434979;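 active means signal rise over 3 SD above mean of control wells given weak agonist, in both repeats and first screen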); conditions: Fluo-4 calcium flux, at 10 µM, serotonin added at its EC20 dose; stronger effect = higher value
[16] = calcium flux activation in mu-opioid HEK293 cells, confirmation, counter-screen for TRPC4 activator project, cell-based, HEK293 mu-opioid receptor line (AID 449723;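 active means hit in primary screen, with calcium signal over 5 SD above buffer well mean in both duplicates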;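 further: counter screen cells carry the mu-opioid receptor alone and lack TRPC4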); conditions: Fluo-4 calcium fluorescence, at 10 µM; stronger effect = higher value
[17] = calcium flux enhancement in mu-opioid HEK293 cells, confirmation, counter-screen for TRPC4 allosteric potentiator project, cell-based, HEK293 mu-opioid receptor line (AID 449724;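 active means calcium signal rise more than 3 SD above the low-dose agonist control mean, in both duplicate plates and the primary screen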); conditions: Fluo-4 calcium flux, at 10 µM, compound added before EC20 DAMGO stimulus; stronger effect = higher value

Measured: potentiation

O=C(COC(=O)CSc1ccc([N+](=O)[O-])cc1)NCCCc1ccccc1
inactive: all assays above

CCOC(=O)c1c(C)oc2ccc(O)c(CN3CCCCC3)c12
inactive: all assays above

Cc1ccc(Nc2c(N)c(=O)oc3ccccc23)cc1
active: [15] 33%
inactive: all other assays above

CCCCN(C)CCNC(=O)c1c[nH]c2ccc(S(=O)(=O)N(CC)CC)cc2c1=O
active: [4] 46% | [15] 26.4%
inactive: all other assays above
